Inconclusive results are not listed. Activity calls are given as the source filed them. The call rests on the fitted dose curve; in most records, active means well fitted cell-killing curve with a large enough effect; inconclusive means small, poorly fitted or top-dose-only effect, or effect the other way; inactive means flat fitted curve, though single readings scatter.
Tests used:
Assay in all cases: Primary qHTS to identify gynecologic anti-cancer compounds using libraries of approved drugs and bioactive compounds (AID 1345084); further: nearly all actives have a fitted effect of over 55% in size
[1] = system: C33A; settings: Gynecologic cancer cell panel viability, ATPlite luminescence, 48 h; series mostly up to 57.5 µM
Method in brief: (§1)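 Cell viability after 48 h drug treatment, ATPlite luminescence readout; five doses.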

[2] = system: CAOV3; settings: Gynecologic cancer cell panel viability, ATPlite luminescence, 48 h; series mostly up to 57.5 µM
Method in brief: as §1

[3] = system: CASKI; settings: Gynecologic cancer cell panel viability, ATPlite luminescence, 48 h; series mostly up to 57.5 µM
Method in brief: as §1

[4] = system: Es-2; settings: Gynecologic cancer cell panel viability, ATPlite luminescence, 48 h; series mostly up to 57.5 µM
Method in brief: as §1

[5] = system: HeLa; settings: Gynecologic cancer cell panel viability, ATPlite luminescence, 48 h; series mostly up to 57.5 µM
Method in brief: as §1

[6] = system: Hek293T; settings: Gynecologic cancer cell panel viability, ATPlite luminescence, 48 h, control line for the selectivity index; series mostly up to 57.5 µM
Method in brief: as §1

[7] = system: JEG-3; settings: Gynecologic cancer cell panel viability, ATPlite luminescence, 48 h; series mostly up to 57.5 µM
Method in brief: as §1

[8] = system: OV90; settings: Gynecologic cancer cell panel viability, ATPlite luminescence, 48 h; series mostly up to 57.5 µM
Method in brief: as §1

[9] = system: PA-1; settings: Gynecologic cancer cell panel viability, ATPlite luminescence, 48 h; series mostly up to 57.5 µM
Method in brief: as §1

[10] = system: SKOV3; settings: Gynecologic cancer cell panel viability, ATPlite luminescence, 48 h; series mostly up to 57.5 µM
Method in brief: as §1

[11] = system: Tov-21-G; settings: Gynecologic cancer cell panel viability, ATPlite luminescence, 48 h; series mostly up to 57.5 µM
Method in brief: as §1

[12] = system: Tov112D; settings: Gynecologic cancer cell panel viability, ATPlite luminescence, 48 h; series mostly up to 57.5 µM
Method in brief: as §1
On the % scale 0 is the no-effect control and ±100 the full control effect.

C=C/C=C/[C@@H]1OC[C@H](/C=C/C=C/C)[C@H]1O
inactive: Potency [1] | Potency [2] | Potency [3] | Potency [4] | Potency [5] | Potency [6] | Potency [7] | Potency [8] | Potency [9] | Potency [10] | Potency [11] | Potency [12]

Cc1c(-c2ccnn2C)cc(C(=O)NCc2ccc(S(C)(=O)=O)cn2)c(=O)n1-c1cccc(C(F)(F)F)c1
inactive: Potency [1] | Potency [2] | Potency [3] | Potency [4] | Potency [5] | Potency [6] | Potency [7] | Potency [8] | Potency [9] | Potency [10] | Potency [11] | Potency [12]

CC1=C(C)C(=O)OC(C(C)C2C(O)CC3C4C5OC5C5(O)CC(OC6OC(CO)C(O)C(O)C6O)CC(O)C5(C)C4CCC32C)C1 (stereo unspecified)
inactive: Potency [1] | Potency [2] | Potency [3] | Potency [4] | Potency [5] | Potency [6] | Potency [7] | Potency [8] | Potency [9] | Potency [10] | Potency [11] | Potency [12]

CCc1cc2c(=O)c(-c3nc4ccccc4s3)coc2c(CN2CCCCC2)c1O
inactive: Potency [1] | Potency [2] | Potency [3] | Potency [4] | Potency [5] | Potency [6] | Potency [7] | Potency [8] | Potency [9] | Potency [10] | Potency [11] | Potency [12]

COc1c(C)c(C(=O)c2ccc(N)c(C(=O)O)c2)n2ccccc12
inactive: Potency [1] | Potency [2] | Potency [3] | Potency [4] | Potency [5] | Potency [6] | Potency [7] | Potency [8] | Potency [9] | Potency [10] | Potency [11] | Potency [12]

CCNC(=O)[C@@H]1CCCN1C(=O)[C@H](CCCN=C(N)N)NC(=O)[C@H](CC(C)C)NC(=O)[C@@H](C)NC(=O)[C@H](Cc1ccc(O)cc1)NC(=O)[C@H](CO)NC(=O)[C@H](Cc1c[nH]c2ccccc12)NC(=O)[C@H](Cc1cnc[nH]1)NC(=O)[C@@H]1CCC(=O)N1
inactive: Potency [1] | Potency [2] | Potency [3] | Potency [4] | Potency [5] | Potency [6] | Potency [7] | Potency [8] | Potency [9] | Potency [10] | Potency [11] | Potency [12]

CC(C)CC(=O)OC[C@H]1O[C@@](COC(=O)CC(C)C)(O[C@H]2O[C@H](CO)[C@@H](O)[C@H](O)[C@H]2OC(=O)CC(C)C)[C@@H](OC(=O)CC(C)C)[C@@H]1O
inactive: Potency [1] | Potency [2] | Potency [3] | Potency [4] | Potency [5] | Potency [6] | Potency [7] | Potency [8] | Potency [9] | Potency [10] | Potency [11] | Potency [12]

NCc1c[nH]c(=S)n1C1CCc2c(F)cc(F)cc2C1 (stereo unspecified)
inactive: Potency [1] | Potency [2] | Potency [3] | Potency [4] | Potency [5] | Potency [6] | Potency [7] | Potency [8] | Potency [9] | Potency [10] | Potency [11] | Potency [12]

CN1C(=O)c2ccccc2NC(=O)[C@]12O[C@@H]2c1cccc(O)c1
inactive: Potency [1] | Potency [2] | Potency [3] | Potency [4] | Potency [5] | Potency [6] | Potency [7] | Potency [8] | Potency [9] | Potency [10] | Potency [11] | Potency [12]

CC(C)(O)C1CC=C(C(=O)OCC2OC(Oc3c(O)cc(C(=O)O)cc3O)C(O)C(O)C2O)CC1 (stereo unspecified)
inactive: Potency [1] | Potency [2] | Potency [3] | Potency [4] | Potency [5] | Potency [6] | Potency [7] | Potency [8] | Potency [9] | Potency [10] | Potency [11] | Potency [12]

COc1ccc(C2=CC(=O)OC2Cc2ccc(O)cc2)c(O)c1 (stereo unspecified)
inactive: Potency [1] | Potency [2] | Potency [3] | Potency [4] | Potency [5] | Potency [6] | Potency [7] | Potency [8] | Potency [9] | Potency [10] | Potency [11] | Potency [12]

CNC(=O)[C@H]1O[C@@H](n2cnc3c(NCc4ccc(N)c(I)c4)ncnc32)[C@H](O)[C@@H]1O
inactive: activity change, negative = cytotoxicity [1] 17.6% [at 11.6 µM] | activity change, negative = cytotoxicity [2] -1.57% [at 11.6 µM] | activity change, negative = cytotoxicity [3] 16.3% [at 11.6 µM] | activity change, negative = cytotoxicity [4] 0.484% [at 11.6 µM] | activity change, negative = cytotoxicity [5] 5.87% [at 11.6 µM] | activity change, negative = cytotoxicity [6] 0.59% [at 11.6 µM] | activity change, negative = cytotoxicity [7] 20.5% [at 11.6 µM] | activity change, negative = cytotoxicity [8] -0.89% [at 11.6 µM] | activity change, negative = cytotoxicity [9] 0.696% [at 11.6 µM] | activity change, negative = cytotoxicity [10] -8.5% [at 11.6 µM] | activity change, negative = cytotoxicity [11] 15.7% [at 11.6 µM] | activity change, negative = cytotoxicity [12] 25.2% [at 11.6 µM]

C[C@@H]1O[C@@H](O[C@H]2[C@H](O[C@H]3CO[C@@H](O[C@H]4CC[C@@]5(C)C(CC[C@]6(C)C5CC[C@]57OC[C@@]8(CC[C@](C)(CO)CC85)[C@H](O)C[C@]76C)C4(C)C)[C@H](O[C@@H]4O[C@H](CO)[C@@H](O)[C@H](O)[C@H]4O)[C@H]3O)O[C@H](CO)[C@@H](O)[C@@H]2O)[C@H](O)[C@H](O)[C@H]1O (stereo partly specified)
inactive: activity change, negative = cytotoxicity [1] -5.68% [at 11.6 µM] | activity change, negative = cytotoxicity [2] -8.26% [at 11.6 µM] | activity change, negative = cytotoxicity [3] -2.01% [at 11.6 µM] | activity change, negative = cytotoxicity [4] -8.3% [at 11.6 µM] | activity change, negative = cytotoxicity [5] 0% [at 11.6 µM] | activity change, negative = cytotoxicity [6] 0.0587% [at 11.6 µM] | activity change, negative = cytotoxicity [7] -0.317% [at 11.6 µM] | activity change, negative = cytotoxicity [8] 0.0764% [at 11.6 µM] | activity change, negative = cytotoxicity [9] 4.72% [at 11.6 µM] | activity change, negative = cytotoxicity [10] 20.5% [at 11.6 µM] | activity change, negative = cytotoxicity [11] -1.65% [at 11.6 µM] | activity change, negative = cytotoxicity [12] -8.07% [at 11.6 µM]
